The campaign covered roughly 360,000 compounds. About 10,000 (2.8%) were called active. Another 4% or so got no clear call; they are omitted. Calls come from the whole dose curve; as a rule, active = well fitted inhibition curve with a large enough effect; inconclusive = small, poorly fitted or top-dose-only effect; inactive = flat fitted curve, though single readings scatter. Only a selection was taken, and actives are over-represented in it overall.
% is set by controls: 0 for no effect and ±100 for the full control effect; potency is the fitted concentration of half-maximal effect.

Chain of Serine/threonine-protein kinase PLK1 (Homo sapiens) (P53350 whole entry, looked up, the tested form may be a part): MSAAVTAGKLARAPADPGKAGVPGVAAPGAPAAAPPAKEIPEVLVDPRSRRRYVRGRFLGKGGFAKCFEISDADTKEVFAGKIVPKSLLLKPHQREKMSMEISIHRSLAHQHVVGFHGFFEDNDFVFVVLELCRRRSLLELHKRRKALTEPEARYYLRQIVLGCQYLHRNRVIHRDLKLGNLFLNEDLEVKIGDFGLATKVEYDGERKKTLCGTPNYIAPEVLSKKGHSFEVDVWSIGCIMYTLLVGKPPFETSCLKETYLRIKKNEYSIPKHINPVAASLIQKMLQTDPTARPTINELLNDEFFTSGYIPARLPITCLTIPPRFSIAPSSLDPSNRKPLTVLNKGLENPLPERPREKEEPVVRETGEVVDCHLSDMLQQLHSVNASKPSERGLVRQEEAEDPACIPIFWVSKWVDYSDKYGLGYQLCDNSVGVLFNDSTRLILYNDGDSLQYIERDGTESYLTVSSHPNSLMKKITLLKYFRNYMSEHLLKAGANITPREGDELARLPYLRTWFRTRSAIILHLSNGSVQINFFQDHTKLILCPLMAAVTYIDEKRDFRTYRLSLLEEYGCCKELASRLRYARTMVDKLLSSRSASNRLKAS

This experiment concerns the target Serine/threonine-protein kinase PLK1 (Homo sapiens) (UniProt P53350). The experiment is described as follows: qHTS for Inhibitors of PLK1-PDB (polo-like kinase 1 - polo-box domain): Primary Screen. For max response, negative = inhibition: series mostly up to about 57 µM. Note: nearly all actives have a fitted effect of over 65% in size. The note with it: Plk1 PBD binding of FITC phosphopeptide, fluorescence polarization.
On to `CC1=NN(C(=O)c2ccc(Br)cc2)C(O)(c2ccccc2)C1` (stereo not drawn), for which the max response, negative = inhibition was -4.08% (inactive).

With `COc1cccc(Nc2nnc(SCC(=O)N3CC(C)OC(C)C3)s2)c1` (stereo not drawn), the max response, negative = inhibition was 1.98% (inactive).

In the case of `COc1ccc(NC(=O)C2Cc3c(-c4cccc(NC(C)=O)c4)ccnc3O2)cc1OC` (stereo not drawn), the max response, negative = inhibition was -15.4% (inactive).

Consider `COc1cc(N2C(=O)CSC2=S)cc(OC)c1OC`, for which the max response, negative = inhibition was -18.2% (inactive).

`CCn1c(SCC(=O)N/N=C/C=C/c2ccccc2[N+](=O)[O-])nnc1-c1ccccc1`: the Potency was 23.8 µM (active).

On to `O=C(CSc1ncn[nH]1)Nc1ccc(Br)cc1Br`, for which the max response, negative = inhibition is -1.62% (inactive).

`CSc1ccc(CN2CCC2(C)C(=O)Nc2ccc(C)c(O)c2)cc1` (stereo not drawn): the max response, negative = inhibition is 4.93% (inactive).

On to `CC(=O)Nc1cccc(/C(C)=N/NC(=O)c2c(-c3ccccc3Cl)noc2C)c1`, for which the max response, negative = inhibition was -10.9% (inactive).

Consider `CCOC(=O)[C@]12CCCC=C1N(CCC1=CCCCC1)C(=O)[C@H](CC(=O)N1CCN(C(=O)c3ccco3)CC1)C2`, for which the max response, negative = inhibition is -19.8% (inactive).

Consider `CSc1ncccc1C(=O)N1CCCC(Nc2ccc(F)c(F)c2)C1` (stereo not drawn), for which the max response, negative = inhibition is -2.74% (inactive).

For the compound `Cc1cc(NC(=O)CSc2nnc(-c3ccco3)n2N)no1`, the max response, negative = inhibition is -3.98% (inactive).

Turning to `CC1(C)CN(Cc2cccnc2)C(=O)[C@H]1CC(=O)Nc1ccc(Br)cc1`, the max response, negative = inhibition is 2.66% (inactive).

As for `CCCCNC(=O)C1CCC(=O)N1CCc1ccccc1` (stereo not drawn), the max response, negative = inhibition is -10.6% (inactive).

For `CC(C)C[C@@H]1COc2cc(N3CCC[C@@H]3CO)ccc2S(=O)(=O)N1`, the max response, negative = inhibition was 2.66% (inactive).

As to `COc1ccc(C(=O)CSc2n[nH]c(N)n2)cc1`, the Potency is 26.7 µM (active).

With `CCCn1c(SCC(N)=O)nnc1C(C)C`, the max response, negative = inhibition is -6.68% (inactive).

Consider `CC1(C(=O)Nc2cccc3c2CCCC3)CCN1C(=O)C1(c2ccccc2)CC1` (stereo not drawn), for which the max response, negative = inhibition is 2.66% (inactive).

For `COc1ccc(NC(=O)C2Cc3c(-c4ccc(Cl)cc4)ccnc3O2)cc1` (stereo not drawn), the max response, negative = inhibition was 1.68% (inactive).

For `CCCCN(C=O)c1c(CC)nc2c(OCc3ccccc3C(=O)OC)cccn12`, the max response, negative = inhibition was -4.2% (inactive).

Consider `OC[C@@H]1CN(Cc2ccc(F)cc2)C[C@H](n2cnc3c(NC4CCCC4)ncnc32)O1`, for which the max response, negative = inhibition is -5.68% (inactive).

Regarding `O=C(CSc1nc2[nH]ncc2c(=O)[nH]1)Nc1ccc(F)cc1`, the max response, negative = inhibition was -1.42% (inactive).

On to `COc1ccc(C)cc1NC(=O)NCc1ccccn1`, for which the max response, negative = inhibition is 3.53% (inactive).

As for `CCN(CC)CCCC(C)n1c2nc(=O)[nH]c(=O)c-2nc2cc(Cl)ccc21` (stereo not drawn), the Potency is 0.752 µM (active).

As for `CCCCN1CC(N2CCN(Cc3cccc(C)c3)CC2)CS1(=O)=O` (stereo not drawn), the max response, negative = inhibition is -2.99% (inactive).

As for `Cc1cc(C(F)(F)F)nc(SCC(=O)Nc2nccs2)n1`, the max response, negative = inhibition is -4.23% (inactive).

Regarding `CCCCc1c(-c2ccc(Br)cc2)ncn1CCc1ccccc1OC`, the max response, negative = inhibition was 3.4% (inactive).

As for `CCc1ccc(NC(=O)C(=O)NNC(=O)c2cccs2)cc1`, the max response, negative = inhibition is -20.4% (inactive).

With `c1ccc(COc2nsnc2N2CCOCC2)cc1`, the Potency was 26.7 µM (active).

`CC(C)(C)NC(=O)NC(=O)COC(=O)Cn1c(C(F)(F)F)nc2ccccc21`: the max response, negative = inhibition is -11.6% (inactive).

As for `CC(=NNC(N)=O)C1CC2CCC1CC2` (stereo not drawn), the max response, negative = inhibition is -7.72% (inactive).

Take `CCOC(=O)C1C(C)C(C(C)(C)C)N(S(=O)(=O)c2ccc(C)cc2)C1c1ccccc1` (stereo not drawn): the max response, negative = inhibition is -10.1% (inactive).

Consider `COc1ccc(OC)c(CN2C(=O)CCC2(C)c2nnnn2Cc2ccccc2)c1` (stereo not drawn), for which the max response, negative = inhibition is -0.666% (inactive).

As to `COC(=O)[C@@]12C[C@@H](CC(=O)NCCCCc3ccccc3)C(=O)N(Cc3ccccc3)C1=CCC(C)(C)C2`, the max response, negative = inhibition is -7.29% (inactive).

`CCN(CC)CCN(C)C(c1ccnc2ccccc12)c1nnnn1-c1ccc2c(c1)OCCO2` (stereo not drawn): the max response, negative = inhibition is -13.1% (inactive).

Consider `O=C1C=CC(=O)N1c1ccc(N2CCCCC2)cc1`, for which the Potency was 3.36 µM (active).

With `CCCC(=O)N1CCC1(C)C(=O)NS(=O)(=O)c1ccc(Cl)cc1` (stereo not drawn), the max response, negative = inhibition is -0.638% (inactive).

`Cc1cccnc1C(NC(=O)C1CCN(Cc2ccc(Cl)c(Cl)c2)CC1)c1ccc(Cl)cc1` (stereo not drawn): the max response, negative = inhibition is -6.41% (inactive).

Take `CCCCn1nnnc1C(c1cc2ccccc2o1)N(C)Cc1ccc(Cl)c(Cl)c1` (stereo not drawn): the max response, negative = inhibition was 5.97% (inactive).

Take `CSCCC(C(=O)NC(C)(C)C)n1c(-c2ccccc2)nc2ccccc21` (stereo not drawn): the max response, negative = inhibition was -11.3% (inactive).

On to `COc1ccc(N2c3ccccc3CN(Cc3ccccc3)[C@@H](C)[C@H]2Cc2ccc(-c3ccccc3)cc2)cc1`, for which the max response, negative = inhibition was 3.32% (inactive).

For the compound `COc1cccc(NC(=O)C2(C)CCN2C(=O)CCC2CCCC2)c1` (stereo not drawn), the max response, negative = inhibition is 1.49% (inactive).

Regarding `COc1cc(OC)cc(C2=Cc3ccccc3C(CC(=O)c3ccco3)N2c2ccc(-c3cnc(OC)nc3)cc2)c1` (stereo not drawn), the max response, negative = inhibition was -0.0299% (inactive).

As to `CCc1nc2c(OCc3ccccc3)cccn2c1N(C)C(=O)c1ccco1`, the max response, negative = inhibition is 3.35% (inactive).

For the compound `CCc1nc2c(OCCOc3ccc(F)cc3)cccn2c1N(C)C(=O)c1ccccc1F`, the max response, negative = inhibition is -3.7% (inactive).

For the compound `COc1ccc(S(=O)(=O)/N=C2\C=C(NS(=O)(=O)c3ccccc3)C(=O)c3ccccc32)cc1`, the Potency is 29.9 µM (active).

Turning to `O=C(O)CC/C(=C\c1cc2c(cc1Br)OCO2)c1nc2ccccc2s1`, the Potency was 23.8 µM (active).

As to `COC(=O)C[C@H]1C=C[C@@H](NS(=O)(=O)c2ccc(C)cc2)[C@@H](CO)O1`, the max response, negative = inhibition is 2.12% (inactive).

Regarding `O=S(=O)(NC(=S)Nc1ccccc1)c1ccc(F)cc1`, the Potency is 23.8 µM (active).

Regarding `CC(C)C1CCN(C(=O)C2CCC(=O)N(C3CCCCCC3)C2)CC1` (stereo not drawn), the max response, negative = inhibition is 0.565% (inactive).

`N#CCCN(C(=O)Nc1ccc(Cl)c(Cl)c1)C1CCCCC1`: the max response, negative = inhibition is 9.26% (inactive).

As for `O=C(CCCN1CCc2[nH]c3ccc(F)cc3c2C1)c1ccc(F)cc1`, the max response, negative = inhibition was -6.15% (inactive).

On to `Cn1c(=O)oc2cc(S(=O)(=O)NCCC(=O)NCc3ccccc3Cl)ccc21`, for which the Potency was 23.8 µM (active).

Turning to `CC1(C(=O)NCc2ccc(F)c(F)c2)Cc2c(-c3ccc4c(c3)OCO4)ccnc2O1` (stereo not drawn), the max response, negative = inhibition was 5.1% (inactive).

Consider `CCCCCCCCN1C(=O)[C@H](CC(=O)NCC23CC4CC(CC(C4)C2)C3)C[C@@]2(C(=O)OC)CCCCC=C12`, for which the max response, negative = inhibition was -9.18% (inactive).

Regarding `COc1cccc(CN(C)C(=O)CC23CC4CC(CC(C4)C2)C3)c1OC`, the Potency was 29.9 µM (active).

Turning to `CC(Sc1nnc2c(n1)C1CCC2(C)C1(C)C)C(=O)Nc1ccccc1` (stereo not drawn), the max response, negative = inhibition is 1.59% (inactive).

In the case of `COc1ccc(OCc2ccc(-c3nc4ccccc4c(=O)n3N)o2)cc1`, the max response, negative = inhibition is 2.15% (inactive).

For the compound `Cc1ccccc1S(=O)(=O)NC(=O)C1(C)CCN1C(=O)C1(c2ccccc2)CCCC1` (stereo not drawn), the max response, negative = inhibition was 2.57% (inactive).

As for `COC(=O)c1cccc(-n2[nH]nnc2=S)c1`, the Potency was 23.8 µM (active).

Take `COC(=O)C1=C(N)Oc2cc(C)[nH]c(=O)c2C1c1ccc(Cl)cc1` (stereo not drawn): the Potency is 23.8 µM (active).

Turning to `O=C(CSc1ccccc1)Nc1cccc(S(=O)(=O)N2CCOCC2)c1`, the Potency was 23.8 µM (active).

Consider `O=C(COC(=O)c1ccc(S(=O)(=O)N2CCCCCC2)cc1)Nc1ccccc1C(F)(F)F`, for which the max response, negative = inhibition is -1.71% (inactive).

On to `CCCNC(=O)C1CC(=O)N(c2ccc(OCc3ccccc3)cc2)C1` (stereo not drawn), for which the max response, negative = inhibition was 3.86% (inactive).

Take `Cc1ccc(NN=Nc2nc3c([nH]2)c(=O)n(C)c(=O)n3C)cc1`: the Potency was 23.8 µM (active).

On to `CCc1c(-c2ccc(F)cc2)ncn1Cc1cccc(-c2ccccc2)c1`, for which the max response, negative = inhibition was -16% (inactive).

Consider `COc1ccc(NS(=O)(=O)c2ccc(Oc3c(C#N)cccc3C#N)cc2)cc1`, for which the max response, negative = inhibition was -0.548% (inactive).

For `CCOC(=O)COc1nc(C)cc(C(F)(F)F)c1C#N`, the max response, negative = inhibition is -6.94% (inactive).

With `CC(C)Nc1nc(NCCOc2ccccc2Cl)c2sccc2n1`, the max response, negative = inhibition is 4.77% (inactive).

Turning to `OC[C@H]1O[C@@H](c2nc(-c3nc(-c4ccc(F)cc4)no3)cs2)[C@H](O)[C@@H](O)[C@H]1O`, the max response, negative = inhibition was -9.06% (inactive).

For the compound `CCCCC[C@@H]1C=C(C(=O)OCC)[C@H](c2ccccc2)N1S(=O)(=O)c1ccc(C)cc1`, the max response, negative = inhibition was -0.281% (inactive).

On to `CCCCn1c(SCC(=O)NCCc2ccc(OC)c(OC)c2)nc2c1c(=O)n(C)c(=O)n2C`, for which the max response, negative = inhibition was -1.04% (inactive).

In the case of `Cc1ccc(CS(=O)(=O)c2ncc(Cl)c(C(=O)Nc3nnc(C)s3)n2)cc1`, the max response, negative = inhibition was -16.3% (inactive).

Regarding `c1ccc(C(=NNc2nc3ccccc3s2)c2ccccn2)cc1`, the max response, negative = inhibition was -7.03% (inactive).

For the compound `Cc1cc(C(=O)OCC(=O)Nc2nnc(C(C)C)s2)c2ccccc2n1`, the max response, negative = inhibition was -7.1% (inactive).

Turning to `Nc1nc(SCC(=O)NNc2c(Cl)cc(Cl)cc2Cl)n[nH]1`, the Potency was 18.9 µM (active).

Turning to `O=C(NC(=S)Nc1ccc(NC(=O)c2cccs2)cc1)c1ccc([N+](=O)[O-])cc1`, the max response, negative = inhibition is -4.47% (inactive).

On to `Cc1ccc([C@H]2C[C@H](O)[C@@H](n3cc(COC(=O)c4ccccc4)nn3)CN2C(=O)C2CCCCC2)cc1`, for which the max response, negative = inhibition was -1.5% (inactive).

With `O=C(O)CCn1cc(/C=C/C(=O)c2ccc(Cl)cc2)c(-c2cccc(Br)c2)n1`, the Potency was 21.2 µM (active).

Consider `COc1ccc(C(=O)C(OP(=O)(OC)OC)c2ccccc2OC)cc1` (stereo not drawn), for which the max response, negative = inhibition was -7.71% (inactive).

Consider `CC(C)(O)C1=C[N+](=O)CC=C1`, for which the max response, negative = inhibition is -9.3% (inactive).

`CCOC(=O)c1ccc(Nc2cc3ccccc3c(=O)[nH]2)cc1`: the max response, negative = inhibition was -11.1% (inactive).

Regarding `Cc1cc(NC(=O)CSc2nc3cc(Cl)ccc3c(=O)n2Cc2ccco2)no1`, the Potency is 21.2 µM (active).

For `CN1CCN(c2ccc3c(c2)OC[C@H](Cc2ccccc2)NS3(=O)=O)CC1`, the max response, negative = inhibition was 0.181% (inactive).

For the origin of these results see PubChem BioAssay AID720504 (National Center for Advancing Translational Sciences (NCATS), 2013).
